Bioassay records deposited in PubChem by National Center for Advancing Translational Sciences (NCATS).
The sample as a whole holds a higher share of hits than the screen did.
Pf Dd2 inh = inhibitors of Plasmodium falciparum Dd2 growth. P. falciparum Dd2 growth, SYBR Green, 72 h. Potency, µM (top dose mostly 28.9 µM), inactives show at the highest dose activity, negative = inhibition, usual class: inhibitors. 120,000 tested, 4.3% active. AID 1347417; active means well fitted inhibition curve with a large enough effect;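 further: plate controls were DMSO vehicle for no effect and reference drug for full effect; nearly all actives have a fitted effect of over 65% in size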
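Infected erythrocytes (Dd2, 0.3% parasitemia, 2.5% hematocrit final) are added to compound in RPMI-1640/Albumax II medium, grown 72 h at 37C in low oxygen, then lysed with saponin/Triton-X containing SYBR Green and read by fluorescence.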
The depositor's hits bear a star; i = inactive; [ ] = another dose, or the depositor's remark. Potency means the concentration at half of the fitted maximal effect.

SMILES | Pf Dd2 inh
COc1ccc(Cl)cc1-c1nc(C2CC(=O)N(c3ccc(F)cc3)C2)no1 (stereo not drawn) | 11µM*
Cc1ccc(CNC(=O)c2cc(S(=O)(=O)N3CCCCC3)cn2C)cc1 | -21%
CCNC(=O)NC[C@H]1O[C@H](Cc2cc(CN(C)Cc3ccccc3)on2)CC[C@@H]1O | i
C=Cc1ccc(CSc2nc(-c3ccccc3Cl)nc3c2Cc2c(CO)cnc(C)c2O3)cc1 | 6.3µM*
Cc1ccc(C)c(NC(=O)c2nc(S(C)(=O)=O)ncc2N(Cc2ccc(C(C)(C)C)cc2)Cc2ccco2)c1 | 2.5µM*
COc1ccc(C2CC(=O)c3c([nH]c(C(=O)OC4CCC(C)CC4)c3C)C2)cc1OC (stereo not drawn) | -16%
Cc1cn2nc(C(=O)Nc3ccc(N(C)C)cc3)cc2c(N(C)Cc2ccccc2)n1 | 0.79µM*
CC(=O)NC[C@H]1O[C@H](Cc2cc(CN3CCN(c4ccccc4)CC3)on2)CC[C@@H]1O | 20%[44.1 µM]
COc1ccc(Cn2c(C(=O)O)c(CNCc3ccc(SC)cc3)c3ccc(OC)cc32)cc1 | 7.9µM*
Cc1ccc(-c2nnc(C3CN(C(=O)c4ccn[nH]4)CC34CCOCC4)o2)cc1 (stereo not drawn) | i
Cc1nc2ccccc2n1CC(O)COc1ccc(C(=O)O)cc1 (stereo not drawn) | 17%
Cc1cccc(NC(=O)c2ccc3c(c2)N(C)C2CCCCCN2C3=O)c1 (stereo not drawn) | i
Cc1ccc(C2Cn3cnc(C(=O)N4CCC(C(=O)NCc5ccccc5Cl)CC4)c3CO2)cc1 (stereo not drawn) | i
COCc1cccc(C(=O)NC2CC(c3nnc(CN(C)C)n3C)C2)n1 (stereo not drawn) | -7%
CCOc1ccc(NC(=O)CSc2nc3c([nH]c4ccccc43)c(=O)n2-c2cc(C)cc(C)c2)cc1 | i
O=C(c1cn(CCOc2ccccc2F)c2ccccc12)C1CCCCC1 | -27%
CCN(CC)C(=O)c1c(NC(=O)c2cccc(C)c2)sc2c1CCC(C)C2 (stereo not drawn) | -18%
O=C(c1ccc(-c2ccc(N3CCCCC3)nc2)cc1)N1CCCC1 | -3%
COc1ccc(OC)c(C2NC(=O)NC(C)=C2C(=O)Nc2cc(C)cc(C)c2)c1 (stereo not drawn) | 8%
CC1(C)[C@H](Cc2cc(COc3ccccc3)on2)C[C@@H]1NC1CCOCC1 | 10µM*
COC(=O)c1ccc(Cn2nnc3c(=O)[nH]c(C4CCCN(S(=O)(=O)c5ccccc5Cl)C4)nc32)cc1 (stereo not drawn) | 7.9µM*
CCO[C@H]1CN(C(=O)c2cccc(-c3cccc(F)c3)c2)C[C@@H]1O | -4%
CCNC(=O)NCC1c2cc(OC)c(OC)cc2CCN1C(=O)Nc1ccc(C)cc1 (stereo not drawn) | i
COC(=O)[C@@H]1Cc2ncn(Cc3ccccc3)c2CN1S(=O)(=O)c1cccs1 | i
O=C1OCC2=C1C(c1ccc(Cl)cc1)NC(=O)N2CC(=O)N1CCC(Cc2ccccc2)CC1 (stereo not drawn) | i
SMILES | Pf Dd2 inh
COCCn1ncc(N2CCCC(CC(=O)NCCc3ccccc3)C2)cc1=O (stereo not drawn) | -17%
CCCCN(CC)CCCNC(=O)c1cn(CC)c2ccc(S(=O)(=O)N3CCc4ccccc4C3)cc2c1=O | 10µM*
COc1ccc(NC(=O)Cc2c[nH]c3ncc(-c4ccccc4)cc23)cc1 | -21%[44.1 µM]
O=C(NCc1cccc(F)c1)c1ccc2c(c1)CC(=O)N2Cc1ccccc1 | i
COC(=O)c1ccc(NC(=O)C(C)Sc2nc(=O)cc(N)n2CCc2ccccc2)cc1 (stereo not drawn) | 11µM*
Cc1c(CC(=O)NC2CCOC2=O)c2c(n1Cc1ccccc1F)CCCC2=O (stereo not drawn) | -7%
Cc1[nH]c(=O)c(C#N)cc1C(=O)N1CCCC2(CCC(=O)N(C3CC3)C2)C1 (stereo not drawn) | -5%
CCN(CC)Cc1cnc2c(C(=O)NCCc3ncc[nH]3)cnn2c1 | 6%
Cc1ccc(C)c(N2CCN(C(=O)c3cccn4c(=O)c5ccccc5nc34)CC2)c1 | 13µM*
O=C(CCC1CCN(C(=O)[C@H]2C[C@@H]3C=C[C@H]2C3)CC1)N1CCC(Cc2ccccc2)CC1 | -12%
CN1C(=O)C(c2ccccc2)CC12CCN(C(=O)C1CCC(O)CC1)CC2 (stereo not drawn) | -12%
C[S+](=O)([O-])c1ccc(-c2nc(C(=O)N3CCOCC3)n3ccncc23)cc1 | 7.9µM*
Cc1ccc(NC(=O)Cn2c(-c3ccc(F)cc3)nc(C)c(CCO)c2=O)cc1 | -5%
COCC1CN(C(C)=O)CC12CCN(C(=O)CC1=CCCCC1)CC2 (stereo not drawn) | 6%
Cc1nc(C)c(C(=O)N2CC[C@H]3C(=O)NCCCCCCN(Cc4ccncc4)[C@@H]3C2)s1 | -14%
CCNC(=O)N1CCC2(CC1)CC(N(CC)CC)CCO2 (stereo not drawn) | 8%
COc1ccc(CN2CCC(CO)(CN3CCCC3)CC2)cc1OC | -14%
NCCN1C(=O)CO[C@H](c2ccc(NS(=O)(=O)c3ccccc3)cc2)[C@H]1CO | 15%[44.1 µM]
CCc1cc(=O)n(CC(=O)Nc2ccc(OC)cc2)c(-c2ccccc2)n1 | -1%
CC1(C)[C@H](Cc2cc(COc3ccccc3)on2)C[C@@H]1NC(=O)Cc1ccccc1 | -18%[44.1 µM]
CNC(=O)c1noc(CN2CCCC(CCc3ccccc3C(F)(F)F)C2)n1 (stereo not drawn) | -26%
COc1cccc(CN(C)C(=O)c2cn(Cc3ccc(Cl)cc3)nn2)c1 | -13%
